Data taken from PubChem BioAssay (NCATS).
Active and inactive are the calls of the source. The call rests on the fitted dose curve; in most records, active means well fitted curve in the direction sought with a large enough effect; inactive means no such curve, though single readings can be large or run the other way.

Biological target: Alpha-galactosidase (Coffea arabica) (UniProt Q42656)
Test: Counterscreen for Glucocerebrosidase Inhibitors: qHTS Assay for Coffee Bean alpha-Galactosidase at pH 5.9 (AID 998)
Details: coffee bean alpha-galactosidase enzyme assay; series mostly up to 76.9 µM
Method in brief: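 Compounds were titrated from 0.7 nM to 77 uM against green coffee bean alpha-galactosidase (2 nM) using 80 uM fluorogenic 4-methylumbelliferyl substrate. After 20 min at room temperature, reactions were stopped at pH 10 and read by fluorescence.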

Alpha-galactosidase (Coffea arabica), sequence (Q42656 whole entry, looked up): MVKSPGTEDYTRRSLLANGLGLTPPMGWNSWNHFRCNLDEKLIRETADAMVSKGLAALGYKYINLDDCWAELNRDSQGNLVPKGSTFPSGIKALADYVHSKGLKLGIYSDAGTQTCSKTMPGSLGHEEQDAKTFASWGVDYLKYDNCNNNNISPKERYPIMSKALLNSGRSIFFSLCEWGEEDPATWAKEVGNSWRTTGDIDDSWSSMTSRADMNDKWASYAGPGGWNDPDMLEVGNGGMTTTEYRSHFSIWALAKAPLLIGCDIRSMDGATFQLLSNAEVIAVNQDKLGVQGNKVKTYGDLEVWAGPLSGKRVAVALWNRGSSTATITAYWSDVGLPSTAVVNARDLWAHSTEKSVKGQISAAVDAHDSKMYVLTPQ

CN1CCN(C2=Nc3ccccc3Oc3ccc(Cl)cc32)CC1 was tested. Which outcome did it give?
Its outcome is “inactive”.

Which outcome does the source give for NS(=O)(=O)Cc1noc2ccccc12 here?
Its outcome is “inactive”.

Which outcome does the source give for COC(=O)[C@H]1[C@H]2C[C@@H]3c4[nH]c5cc(OC)ccc5c4CCN3C[C@H]2C[C@@H](OC(=O)c2cc(OC)c(OC)c(OC)c2)[C@@H]1OC here?
The outcome was “inactive”.

How did the outcome turn out when CC(C)OC(=O)C(C)(C)Oc1ccc(C(=O)c2ccc(Cl)cc2)cc1 was run?
Its outcome is “inactive”.

How did the outcome turn out when COc1cc(Cc2cnc(N)nc2N)cc(OC)c1OC was run?
The outcome was “inactive”.

For Cn1cnc([N+](=O)[O-])c1Sc1ncnc2nc[nH]c12, which outcome is on record?
The outcome was “inactive”.

Which outcome does the source give for CCOC(=O)c1ncn2c1CN(C)C(=O)c1cc(F)ccc1-2 here?
Its outcome is “inactive”.

For NC[C@H](O)c1ccc(O)c(O)c1, which outcome is on record?
The outcome was “inactive”.

With CN(C)CCC[C@@]1(c2ccc(F)cc2)OCc2cc(C#N)ccc21 as the compound, how does the outcome read?
Its outcome is “inactive”.

Nc1nnc(-c2cccc(Cl)c2Cl)c(N)n1 was tested. Which outcome did it give?
The outcome was “inactive”.

Which outcome does the source give for NNc1nncc2ccccc12 here?
Its outcome is “inactive”.

Cc1ccccc1N1C(=O)c2cc(S(N)(=O)=O)c(Cl)cc2NC1C (stereo not given) was tested. Which outcome did it give?
The outcome was “inactive”.

How did the outcome turn out when O=c1[nH]cc(F)c(=O)[nH]1 was run?
Its outcome is “inactive”.

CN1CCN(CCCN2c3ccccc3Sc3ccc(C(F)(F)F)cc32)CC1 was tested. Which outcome did it give?
The outcome was “inactive”.

How did the outcome turn out when CN(C)c1nc(N(C)C)nc(N(C)C)n1 was run?
The outcome was “inactive”.

OCCN1CCN(CCCN2c3ccccc3Sc3ccc(Cl)cc32)CC1 was tested. Which outcome did it give?
Its outcome is “inactive”.

For Nc1ncn([C@@H]2O[C@H](CO)[C@@H](O)[C@H]2O)c(=O)n1, which outcome is on record?
The outcome was “inactive”.

How did the outcome turn out when NC(=O)OCC(COC(N)=O)c1ccccc1 was run?
The outcome was “inactive”.

CC(=O)Nc1nnc(S(N)(=O)=O)s1 was tested. Which outcome did it give?
The outcome was “inactive”.

Which outcome does the source give for CN/C(=C\[N+](=O)[O-])NCCSCc1ccc(CN(C)C)o1 here?
The outcome was “inactive”.
